High-throughput results (PubChem BioAssay)
This is a sample that favours compounds with a hit; in the whole collection about 3.4% have one here.
TEAD-YAP block – TEAD-YAP interaction inhibition | HEK-TIYL cells, TEAD-Gal4/YAP UAS-luciferase luminescence | inhibition, % at 9.12 µM | 640,000 tested, 1.4% active | AID 1259422; in the data active = inhibition above about 32%;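 also: 0% = median of test compound wells and 100% = reference inhibitor wells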
FBW7 act – activators of human E3 ligase FBW7. AlphaScreen FBW7–phospho-cyclin E peptide binding, activator screen. normalized activity (activation), % at 26.1 µM. 650,000 tested, 0.13% active. AID 1259310; in the data active = normalized activity above about 1.9%;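 also: purified mutant Fbw7 with reduced substrate affinity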
GPR151 activ – human GPR151 activation; PathHunter beta-arrestin GPR151 cells, luminescence; 650,000 tested, 1% active; activation, % at 11.2 µM; Q8TDV0; in the data active = activation above about 4.9%;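 also: 0% = median of compound wells and 100% = cells with positive control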
MITF inh – human MITF inhibition, primary screen | 650,000 tested, 0.91% active | inhibition, % at 2.6 µM | AlphaScreen MITF homodimerization, bead proximity signal | O75030; in the data active = inhibition above about 50%;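 also: 0% = vehicle wells with protein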
GPR151 conf act – confirmation of human GPR151 activators. 6,700 tested, under 10 active. GPR151 PathHunter beta-arrestin cells, luminescence, 90 min; % of EA-reagent control over plate median. shares compounds with GPR151 activ. activation, % at 11.2 µM;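 active = mean percent activation across replicates above the confirmation screen cutoff of 4.91%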
GPR119 counter – GPR119 activation, counter-screen for GPR151 activators; shares compounds with GPR151 activ; GPR119 PathHunter beta-arrestin cells, luminescence, 90 min; 0 = compound-well median, 100 = enzyme-acceptor control; activation, % at 11.2 µM; 6,700 tested, 0.3% active; AID 1508611;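 active = mean percent activation in the counterscreen above 29.09%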;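 also: counterscreen on off-target GPR119 to flag nonselective hits from the GPR151 activator screen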
Target sequence (Q8TDV5 whole entry, looked up): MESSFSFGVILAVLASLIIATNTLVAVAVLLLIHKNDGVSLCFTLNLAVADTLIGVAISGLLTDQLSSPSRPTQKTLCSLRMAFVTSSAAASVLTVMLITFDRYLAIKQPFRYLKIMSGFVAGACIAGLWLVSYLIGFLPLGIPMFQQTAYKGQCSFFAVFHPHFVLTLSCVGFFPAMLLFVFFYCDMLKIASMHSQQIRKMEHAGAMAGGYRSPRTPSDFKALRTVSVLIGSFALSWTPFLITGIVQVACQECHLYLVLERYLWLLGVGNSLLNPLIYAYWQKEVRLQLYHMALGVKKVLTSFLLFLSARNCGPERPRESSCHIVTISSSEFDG
* = called active by the depositor; / = no result shown; ! = not active in a repeat.

SMILES	TEAD-YAP block	FBW7 act	GPR151 activ	MITF inh	GPR151 conf act	GPR119 counter
COc1ccc(C(=O)NNC(=O)CC#N)cc1	6.8	1.3	-0.2	14.1	/	/
COc1ccc(OCc2cc(C(=O)N[C@H]3CCCCNC3=O)no2)c(Cl)c1	-47.1	-0.1	5.0*	0.5	-0.3	-0.1
CCOC(=O)Cn1nnc(-c2ccc(OCc3ccccc3C)cc2)n1	-3.3	0.2	0.2	6.1	/	/
Cc1ccc2nc(-c3ccccn3)cc(C(=O)Nc3ccc([N+](=O)[O-])cn3)c2c1	3.1	-0.2	14.7*	-1.8	-0.1	2.7
COc1cc(NC(=O)Nc2ccc(-c3nc4ccccc4o3)cc2)cc(OC)c1OC	-40.3	0.1	5.6*	-8.7	0.2	6.8
COc1ccc(CCNc2ncnc3nc(-c4cccc(N)c4)[nH]c23)cc1	6.1	-0.1	5.2*	7.2	0.7	2.6
Fc1cnc(N/N=C\c2ccc(-c3ccccc3)o2)nc1N1CCOCC1	-20.5	-0.1	-0.4	7.3	/	/
CCNC(=O)Nc1ccc(Br)cc1C(=O)OC	15.1	0.1	3.7	14.0	/	/
O=C(COc1cccc(F)c1)Nc1ccc(-c2nnc3n2CCCCC3)cc1	7.5	0.0	0.4	-1.9	/	/
CC1C2c3ccccc3C(c3ccccc32)C1C(=O)Nc1cccc(Br)c1 (stereo not given)	7.6	0.0	-0.3	13.2	/	/
CCNC(=O)C(=O)NCc1cccs1	0.7	0.0	4.9*	5.0	0.8	0.7
Cc1nc2c(C(=O)N3CCN(c4cccc(Cl)c4)CC3)cnn2c(C)c1Cc1ccccc1Cl	12.3	0.0	5.3*	1.9	-0.5	-4.8
CN(Cc1ccccc1)c1ccnc2c(-c3ccc(O)cc3)cnn12	72.8*	-0.1	5.0*	-7.5	-0.3	0.1
O=C1CC(/C=C/c2ccccc2)(C(=O)NC2CCCCC2)N1c1cccnc1 (stereo not given)	4.1	0.1	0.8	2.0	/	/
CSc1ccc(S(=O)(=O)N2CCCCCC2)cc1	3.3	0.4	5.0*	15.0	-0.3	-0.3
Cc1nn(CC(=O)NCC#N)c(C)c1[N+](=O)[O-]	-3.7	0.0	5.0*	-2.6	-0.1	-2.8
COc1ccc(CNC(=O)c2sc3cnccc3c2-n2cccc2)cc1	54.9*	-0.1	5.2*	4.5	1.1	2.5
Cc1ccc(N)cc1S(=O)(=O)N1CCCCCC1	-1.3	0.2	-0.4	12.5	/	/
CSc1nc(N)nc(SC(C(=O)O)c2ccccc2)c1C#N (stereo not given)	6.9	-0.2	8.6*	-6.3	0.4	13.4
O=C(Nc1cc([N+](=O)[O-])ccc1F)c1ccccc1	16.3	0.1	-1.1	10.4	/	/
CC1=NN(c2ccc(C)cc2)C(=O)/C1=C/c1ccc2c(c1)OCO2	-3.6	-0.4	5.3*	-3.6	0.1	-0.9
O=C(Nc1c2c(nn1-c1cccc(Cl)c1)CSC2)c1ccc(S(=O)(=O)N2CCOCC2)cc1	-3.5	0.1	0.7	1.5	/	/
Cc1ccc(CNC(=O)CC(C)S(=O)(=O)c2cc3c(cc2C)NC(=O)CO3)cc1 (stereo not given)	-2.2	-0.1	5.3*	-10.7	1.1	5.1
O=C1C(=O)N(CCCN2CCOCC2)C(c2cccnc2)/C1=C(/O)c1ccc(Br)cc1 (stereo not given)	11.8	0.1	9.1*	2.9	-1.2	-13.1
CNC(=O)CSc1nncn1-c1ccccc1	9.1	0.2	0.6	7.3	/	/
SMILES	TEAD-YAP block	FBW7 act	GPR151 activ	MITF inh	GPR151 conf act	GPR119 counter
COc1cccc(NC(=O)NNC(=O)c2cc3occc3[nH]2)c1	-0.2	-0.2	5.0*	9.4	0.5	8.7
COc1ccc(N2CCN(C(=O)CCNC(=O)Cn3cnc4ccccc4c3=O)CC2)cc1	12.5	0.1	-1.3	8.7	/	/
O=C(c1ccco1)N1CCN(c2nccn3c(-c4cccc(Cl)c4)cnc23)CC1	-0.6	0.1	6.9*	18.0	1.3	21.4
Cc1ccc(-n2c(-c3ccc4[nH]c(C)c(C)c4c3)n[nH]c2=S)cc1	-27.0	-0.2	5.5*	8.4	0.7	-3.7
COc1cccn2c(C(=O)N3CCC3)c(C(F)(F)F)nc12	17.3	0.1	6.2*	8.0	1.3	13.3
O=C(O)CCNS(=O)(=O)c1cccs1	-6.3	-0.1	0.6	-16.7	/	/
O=C(NNC1=NCCC1)c1ccncc1	5.2	0.0	-2.2	-6.9	/	/
N#CC1=C(NC(=O)c2ccc([N+](=O)[O-])cc2)CCC1	9.1	0.2	5.6*	2.8	-0.5	6.4
COC(=O)c1ccc(NC(=O)COc2ccc(C34CC5CC(CC(C5)C3)C4)cc2)cc1	6.9	0.0	5.3*	4.5	-0.8	3.4
CCOC(=O)c1ccc(NC(=O)/C(=C\c2ccc([N+](=O)[O-])cc2)NC(=O)c2ccco2)cc1	2.0	-0.3	6.2*	1.9	0.5	5.5
COC(=O)c1ccccc1NC(=O)CCSCCC(=O)Nc1ccccc1C(=O)OC	0.6	0.2	6.3*	-4.1	-0.7	-7.0
CCOc1ccc(N(C(C)C(=O)NCC2CCCO2)S(C)(=O)=O)cc1 (stereo not given)	1.5	0.1	-1.1	7.5	/	/
CC(C)(C)C1=NN(CC(=O)NCc2ccccn2)C(=O)c2cc3ccccc3n2C1	18.1	0.3	2.1	12.5	/	/
CC(C)[C@H]1NC(=O)[C@H]2CN(C(=O)c3ccccc3)CCN2C1=O	-12.1	-0.1	1.2	4.0	/	/
Cc1[nH]n2c(=O)cc(Cc3ccccc3)nc2c1C#N	-11.7	1.1	-0.9	7.1	/	/
CCOC(=O)COc1ccc2c(=O)c(Oc3cccc(OC)c3)coc2c1	2.9	0.1	5.3*	1.6	1.9	6.4
Cc1cc(OC(C)C(=O)NNC(=O)Nc2cccc(Cl)c2Cl)ccc1[N+](=O)[O-] (stereo not given)	-5.6	0.5	6.1*	18.5	-0.4	4.1
Cc1c(C(=O)C(=O)NC(C)C)c2ccccc2n1C	-1.8	0.2	6.3*	6.5	0.2	3.4
CN(C(=O)c1cc2c(=O)oc3ccccc3c2s1)c1ccc(Cl)cc1	0.9	0.0	-1.1	6.5	/	/
COc1oc(-c2ccc(C)cc2)nc1C(F)(F)F	14.2	1.5	-0.8	10.0	/	/
COc1ccc(/C=C2\C(=O)NC(=O)N(c3ccccc3OC)C2=O)cc1	-3.3	0.1	4.9*	-3.8	0.0	9.8
Brc1cccc(C2Nc3cccc4cccc(c34)N2)c1	-10.9	0.8	0.1	-3.9	/	/
CCCOc1ccc2ccccc2c1C=O	-8.2	0.3	-0.9	3.7	/	/
O=C(c1ccccc1)N1CCN(C(=O)c2cccnc2)CC1	14.0	0.2	1.4	7.7	/	/
CC(=O)Nc1ccc(Nc2ccnc(N3CCc4ccccc4C3)n2)cc1	27.6	0.0	5.1*	7.5	1.9	28.4
CCOC(=O)c1cccc(Nc2c(-c3ccc(C)c(C)c3)c(=O)c2=O)c1	-3.8	0.0	11.6*	2.0	0.9	-2.1
CCOC(=O)C1=C(C)NC2=C(C(=O)CCC2)C1c1c(F)cccc1F (stereo not given)	12.9	-0.1	-0.1	2.6	/	/
